Sampled rows, rich in hits. Any-hit rate of the full collection: about 3%.
CF NFkB block = inhibitors of PAF-induced NF-kB signaling, primary screen, cell-based, GFP fluorescence, uHTS. KKLEB NF-kB-GFP reporter, GFP fluorescence overnight. inhibition, % at 5 µM. 0.86% of 360,000 active. AID 588850, 2011;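 active = at least 50% inhibition at 5 µM, scaled per plate between neutral and stimulator controls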;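 note: PAF is a Pseudomonas aeruginosa culture filtrate used as stimulus; plate controls were PAF-stimulated DMSO wells for no effect and unstimulated DMSO wells for full effect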
MITF TRPM1 inh = inhibitors of MITF-dependent TRPM1 promoter reporter, primary screen, cell-based, SK-MEL-5, single point, luciferase | 0.83% of 330,000 active | SK-MEL-5 TRPM1 promoter luciferase, 24 h | inhibition, % at 12.5 µM;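 active = mean inhibition across replicates of 60% or more, whatever share of single replicates reaches that level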
LMP1 NFkB inh = EBV LMP1-driven NF-kappaB luciferase reporter inhibitors, primary screen, cell-based, luminescence, single point. inhibition, % at 12.5 µM. AID 504558, 2011. 0.69% of 350,000 active. LMP1-induced NF-kappaB luciferase reporter cells; in the data active = inhibition above about 41%;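 note: 0% = neutral control wells and 100% = reference inhibitor control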
Peg3 prom inh-1 = Peg3 promoter-driven luciferase inhibitors, primary screen, cell-based, HeLa, luciferase luminescence | HeLa PEG-Prom luciferase reporter, overnight | inhibition, % at 20 µM | 1.7% of 360,000 active;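 active = inhibition of at least 50% at 20 µM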
HIF-2a block = HIF-2a reporter inhibitors, primary screen, luminescence, 786-0 RCC cells | 786-0 RCC cells HIF-2a reporter, luciferase luminescence, overnight | inhibition, % at 18.8 µM | 0.72% of 360,000 active | AID 624352, 2012;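 active = inhibition of the luminescence signal of 40% or more relative to plate controls, in a single-dose primary screen at 18.75 µM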
KKLEB cytotox = cytotoxicity in KKLEB CF airway cells, primary screen, cytotoxicity control for CF NF-kB inhibitor project, cell-based, uHTS, fluorescence assay plates | 0.36% of 360,000 active | KKLEB CF airway cells viability, ATPlite luminescence, overnight; active compounds read low; cells stimulated with P. aeruginosa culture filtrate | activity change (cytotoxicity), % at 5 µM | AID 602141, 2011;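 active = corrected activity change at or below -50% at 5 µM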
Peg3 prom inh-2 = Peg3 promoter reporter inhibitors, retest, confirmation, cell-based, HeLa, luciferase reporter, single concentration; shares compounds with Peg3 prom inh-1; HeLa PEG-Prom luciferase reporter, luminescence, overnight; inhibition, % at 20 µM; 84% of 1,300 active; AID 602417, 2012;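 active = at 20 µM dose, 40% or more inhibition averaged across four replicates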
CF NFkB conf = inhibitors of PAF-induced NF-kB signaling, retest, confirmation, cell-based, GFP fluorescence, single concentration. 64% of 1,300 active. shares compounds with CF NFkB block. AID 602472, 2012. inhibition, % at 5 µM. KKLEB CF airway cells, overnight; in the data active = inhibition above about 40%;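 note: stimulus PAF is a Pseudomonas aeruginosa filtrate and not platelet activating factor; plate controls were DMSO wells with stimulus for no effect and unstimulated DMSO wells for full effect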
HIF-2a conf = HIF-2a reporter inhibitor retest, confirmation, luminescence, 786-0 RCC cells. 56% of 1,800 active. AID 651580, 2012. shares compounds with HIF-2a block. HIF-2a luciferase reporter luminescence, overnight. inhibition, % at 18.8 µM;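 active = mean inhibition across four replicates of at least 40 percent at the single tested concentration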
HIF-1a counter = HIF-1a luciferase reporter signal reduction – MiaPaCa-2 cells, single concentration, counter-screen for HIF-2a inhibitor project, confirmation | shares compounds with HIF-2a block | MiaPaCa-2 HIF-1a luciferase reporter, desferoxamine, overnight | inhibition, % at 18.8 µM | 72% of 1,800 active | AID 651589, 2012;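 active = mean inhibition of the reporter signal across four replicates at the single tested dose of 50% or more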
Starred values were filed as active, the others as inactive; nt = not tested or not shown.

SMILES	CF NFkB block	MITF TRPM1 inh	LMP1 NFkB inh	Peg3 prom inh-1	HIF-2a block	KKLEB cytotox	Peg3 prom inh-2	HIF-2a conf	HIF-1a counter	others
CCc1nc2c(OCCn3cccc3)cccn2c1N(C)C(=O)C1CC1	-17	nt	nt	-6	14	3	nt	nt	nt
CS(=O)(=O)Nc1ccccc1-c1cccc2nccn12	-15	nt	nt	10	12	-1	nt	nt	nt
O=C(CCN1C(=O)/C(=C/c2cccs2)SC1=S)Nc1cccc(O)c1	-23	-11	-1	-13	-1	4	nt	nt	nt
COc1ccc(Nc2oc(COc3ccccc3OC)nc2C#N)cc1	-4	17	56*	77*	59*	5	51*	62*	57*
CC(C)c1ccc(/C=N/Nc2ccc(C(=O)O)cc2)cc1	15	69*	4	85*	81*	1	67*	79*	40
CCOC(=O)[C@@H](NC(=O)CC[C@H]1O[C@@H](n2ccc(=O)[nH]c2=O)[C@H](O)[C@@H]1O)C(C)C	1	nt	nt	6	6	0	nt	nt	nt
CCCNc1nc(N)nc(-c2cc(Cl)ccc2OC)n1	-6	2	5	14	12	1	nt	nt	nt
CCOC(=O)c1cnc(Nc2nc3ccccc3o2)nc1C	-13	57	65*	79*	74*	-24	69*	81*	71*
CC(=O)N1CCCC(c2cc(C(=O)Nc3ccccc3)no2)C1 (configuration not stated)	-26	nt	nt	65*	72*	-8	73*	82*	60*
COCCn1c(C)cc(C(=O)CSc2nnc3ccccn23)c1C	7	59	50*	64*	44*	-7	54*	76*	49
CC(=O)CC1c2ccccc2C=C(c2ccsc2)N1c1ccc(-c2cccs2)cc1 (configuration not stated)	nt	nt	nt	nt	-76	nt	nt	nt	nt
Cc1cccc(-n2ncc3c(N(C)C4CCCCC4)ncnc32)c1	9	80*	37	75*	66*	-54*	82*	81*	101*
COc1cccc(N2CCN(C(=O)c3cccc(S(=O)(=O)N4CCCC4)c3)CC2)c1	-12	nt	7	-1	10	8	nt	nt	nt
CN(c1ccccc1)c1ccc(/C=C/[N+](=O)[O-])cc1	65*	92*	18	103*	92*	-9	nt	85*	105*	CF NFkB conf=-23
C=CS(=O)(=O)N(Cc1ccccc1)[C@H](CO)CC(C)C	-14	7	-1	5	16	-1	nt	nt	nt
CCC(CC)c1nnc(NC(=O)c2cccc(S(=O)(=O)N3CCc4ccccc43)c2)s1	5	9	-7	9	3	-1	nt	nt	nt
C=CCOc1ccc(-c2nc3c(c(=O)[nH]c(=O)n3CCCC)n2C)cc1Br	20	-21	6	10	7	-21	nt	nt	nt
COc1ccc(Oc2cn[nH]c2-c2ccc(O)cc2O)cc1	14	12	4	16	-7	-3	nt	nt	nt
COc1cccc(NC(=O)c2ccc(-c3ccc([N+](=O)[O-])cc3)o2)c1	-22	-39	-6	-119	-210	3	nt	nt	nt
C(=NNc1ccc2ccccc2n1)c1ccccn1	13	nt	nt	76*	69*	-52*	78*	81*	-12
CN(C)c1c([N+](=O)[O-])cc(N2C(=O)C=CC2=O)cc1[N+](=O)[O-]	-13	63*	-1	104*	94*	10	96*	57*	3
CN(C)S(=O)(=O)c1cccc(NC(=O)CSc2cccc3cccnc23)c1	-11	28	2	102*	66*	2	93*	75*	-15
CC(C)C[C@@H](CN1CCC[C@@H]1CN1C(=S)NC[C@@H]1Cc1ccc(O)cc1)N1C[C@H](Cc2ccc(O)cc2)N(CC2CCCCC2)C1=S	67*	nt	nt	98*	-31	-39	nt	nt	nt	CF NFkB conf=46*
Cc1csc(NC(=O)c2cccn2C)n1	-5	-50	7	-254	-287	-8	nt	nt	nt
Cc1ccccc1-c1nc(-c2ccccn2)no1	-31	74*	61*	63*	60*	-39	58*	73*	66*
SMILES	CF NFkB block	MITF TRPM1 inh	LMP1 NFkB inh	Peg3 prom inh-1	HIF-2a block	KKLEB cytotox	Peg3 prom inh-2	HIF-2a conf	HIF-1a counter	others
Cc1cccc(CS(=O)(=O)c2ncc(Cl)c(C(=O)NCc3ccccc3)n2)c1	86*	87*	-8	97*	69*	-26	nt	69*	62*	CF NFkB conf=82*
O=C(Nc1ccc(S(=O)(=O)N2CCCCCC2)cc1)c1[nH]ncc1[N+](=O)[O-]	70*	70*	2	-21	40*	-12	nt	74*	88*	CF NFkB conf=-49
Cc1ccc(S(=O)(=O)NC(CC(C)C)C(=O)NCC(c2ccco2)N2CCCCC2)cc1 (configuration not stated)	-22	59	49*	75*	80*	13	85*	88*	93*
COc1cccc(OC)c1C(=O)Nc1cc(C)nn1-c1nc2ccccc2[nH]1	78*	7	18	54*	-34	-17	71*	nt	nt	CF NFkB conf=53*
CN(C(=O)OC(C)(C)C)c1ccc(-c2nc3ccccc3s2)cc1	28	94*	81*	90*	88*	-81*	92*	95*	99*
Cc1ccc(C)c(N2CCN(C(=S)Nc3ccc4nc(N5CCOCC5)cc(C)c4c3)CC2)c1	12	4	33	-5	-31	1	nt	nt	nt
O=C1NN=C(c2ccccc2)C1Cc1ccccc1 (configuration not stated)	-18	-8	4	-3	-1	-1	nt	nt	nt

Screening data as filed in PubChem BioAssay.
